Source: the supplement of paper PMC11006884
Targets with a hit are over-represented here; the source holds about 6,500 in all. About 2% of all pairs of compound and target were hits.

compound: COC(=O)C#Cc1ccccc1 [methyl 3-phenylpropiolate]; assay: log2 ratio of iodoacetamide-alkyne labeling of the cysteine site, DMSO over compound (competition); higher = stronger covalent engagement of the cysteine by the compound, active = 1 or more; conditions: 500 µM; treatment time 1 h; system: HEK293T cell lysate
Summary of the method: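 Electrophile (500 µM) or vehicle was added to HEK293T lysate (2 mg/mL) for 1 h at ambient temperature before iodoacetamide alkyne labelling (1 h) and click coupling to sCIP-TMT reagents. After pooling, overnight trypsin digestion at 37 °C, streptavidin enrichment and acid elution, peptides were measured by Orbitrap Eclipse LC-MS/MS with FAIMS and quantified in FragPipe. Each cysteine's log2 competition ratio compares mean control-channel with mean compound-channel reporter intensity, control over compound. Data came from duplicate channels across three replicates, excluding cysteines quantified in only one replicate.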

Sequence of UniProt Q5JTH9 (Q5JTH9 whole entry, looked up): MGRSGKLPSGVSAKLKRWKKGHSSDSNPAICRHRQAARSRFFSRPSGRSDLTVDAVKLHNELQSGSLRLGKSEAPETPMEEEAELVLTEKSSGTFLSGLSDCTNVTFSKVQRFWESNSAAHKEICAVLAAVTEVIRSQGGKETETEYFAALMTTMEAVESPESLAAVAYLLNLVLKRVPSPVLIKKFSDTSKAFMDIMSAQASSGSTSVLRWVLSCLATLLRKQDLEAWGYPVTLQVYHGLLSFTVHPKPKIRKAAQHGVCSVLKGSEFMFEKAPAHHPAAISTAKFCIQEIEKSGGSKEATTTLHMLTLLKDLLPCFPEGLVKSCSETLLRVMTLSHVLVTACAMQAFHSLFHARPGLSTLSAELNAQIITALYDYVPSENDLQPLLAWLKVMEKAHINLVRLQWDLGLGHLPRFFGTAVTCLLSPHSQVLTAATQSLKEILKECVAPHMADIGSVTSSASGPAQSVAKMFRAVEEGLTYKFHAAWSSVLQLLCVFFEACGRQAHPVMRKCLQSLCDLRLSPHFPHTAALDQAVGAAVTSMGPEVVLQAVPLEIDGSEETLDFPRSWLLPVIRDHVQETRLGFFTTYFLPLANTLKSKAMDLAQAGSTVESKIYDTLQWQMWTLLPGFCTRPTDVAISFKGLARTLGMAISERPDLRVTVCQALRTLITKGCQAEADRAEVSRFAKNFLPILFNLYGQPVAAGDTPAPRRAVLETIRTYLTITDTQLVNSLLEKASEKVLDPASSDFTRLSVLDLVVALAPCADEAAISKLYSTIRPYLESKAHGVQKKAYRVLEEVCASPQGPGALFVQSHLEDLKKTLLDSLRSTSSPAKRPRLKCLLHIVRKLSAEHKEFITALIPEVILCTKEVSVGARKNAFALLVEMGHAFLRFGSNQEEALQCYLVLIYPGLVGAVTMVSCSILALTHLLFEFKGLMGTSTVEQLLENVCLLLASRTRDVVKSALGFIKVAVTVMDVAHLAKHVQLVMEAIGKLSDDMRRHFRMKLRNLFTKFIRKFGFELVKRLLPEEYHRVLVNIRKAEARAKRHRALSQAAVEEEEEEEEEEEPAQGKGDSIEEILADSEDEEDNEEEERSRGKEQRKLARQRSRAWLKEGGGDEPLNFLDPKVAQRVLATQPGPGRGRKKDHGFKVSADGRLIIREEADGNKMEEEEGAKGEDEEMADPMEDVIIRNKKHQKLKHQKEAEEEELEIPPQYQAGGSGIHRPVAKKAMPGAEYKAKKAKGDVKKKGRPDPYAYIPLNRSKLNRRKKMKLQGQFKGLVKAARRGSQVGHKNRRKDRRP
Sequence of UniProt Q02952 (Q02952 whole entry, looked up): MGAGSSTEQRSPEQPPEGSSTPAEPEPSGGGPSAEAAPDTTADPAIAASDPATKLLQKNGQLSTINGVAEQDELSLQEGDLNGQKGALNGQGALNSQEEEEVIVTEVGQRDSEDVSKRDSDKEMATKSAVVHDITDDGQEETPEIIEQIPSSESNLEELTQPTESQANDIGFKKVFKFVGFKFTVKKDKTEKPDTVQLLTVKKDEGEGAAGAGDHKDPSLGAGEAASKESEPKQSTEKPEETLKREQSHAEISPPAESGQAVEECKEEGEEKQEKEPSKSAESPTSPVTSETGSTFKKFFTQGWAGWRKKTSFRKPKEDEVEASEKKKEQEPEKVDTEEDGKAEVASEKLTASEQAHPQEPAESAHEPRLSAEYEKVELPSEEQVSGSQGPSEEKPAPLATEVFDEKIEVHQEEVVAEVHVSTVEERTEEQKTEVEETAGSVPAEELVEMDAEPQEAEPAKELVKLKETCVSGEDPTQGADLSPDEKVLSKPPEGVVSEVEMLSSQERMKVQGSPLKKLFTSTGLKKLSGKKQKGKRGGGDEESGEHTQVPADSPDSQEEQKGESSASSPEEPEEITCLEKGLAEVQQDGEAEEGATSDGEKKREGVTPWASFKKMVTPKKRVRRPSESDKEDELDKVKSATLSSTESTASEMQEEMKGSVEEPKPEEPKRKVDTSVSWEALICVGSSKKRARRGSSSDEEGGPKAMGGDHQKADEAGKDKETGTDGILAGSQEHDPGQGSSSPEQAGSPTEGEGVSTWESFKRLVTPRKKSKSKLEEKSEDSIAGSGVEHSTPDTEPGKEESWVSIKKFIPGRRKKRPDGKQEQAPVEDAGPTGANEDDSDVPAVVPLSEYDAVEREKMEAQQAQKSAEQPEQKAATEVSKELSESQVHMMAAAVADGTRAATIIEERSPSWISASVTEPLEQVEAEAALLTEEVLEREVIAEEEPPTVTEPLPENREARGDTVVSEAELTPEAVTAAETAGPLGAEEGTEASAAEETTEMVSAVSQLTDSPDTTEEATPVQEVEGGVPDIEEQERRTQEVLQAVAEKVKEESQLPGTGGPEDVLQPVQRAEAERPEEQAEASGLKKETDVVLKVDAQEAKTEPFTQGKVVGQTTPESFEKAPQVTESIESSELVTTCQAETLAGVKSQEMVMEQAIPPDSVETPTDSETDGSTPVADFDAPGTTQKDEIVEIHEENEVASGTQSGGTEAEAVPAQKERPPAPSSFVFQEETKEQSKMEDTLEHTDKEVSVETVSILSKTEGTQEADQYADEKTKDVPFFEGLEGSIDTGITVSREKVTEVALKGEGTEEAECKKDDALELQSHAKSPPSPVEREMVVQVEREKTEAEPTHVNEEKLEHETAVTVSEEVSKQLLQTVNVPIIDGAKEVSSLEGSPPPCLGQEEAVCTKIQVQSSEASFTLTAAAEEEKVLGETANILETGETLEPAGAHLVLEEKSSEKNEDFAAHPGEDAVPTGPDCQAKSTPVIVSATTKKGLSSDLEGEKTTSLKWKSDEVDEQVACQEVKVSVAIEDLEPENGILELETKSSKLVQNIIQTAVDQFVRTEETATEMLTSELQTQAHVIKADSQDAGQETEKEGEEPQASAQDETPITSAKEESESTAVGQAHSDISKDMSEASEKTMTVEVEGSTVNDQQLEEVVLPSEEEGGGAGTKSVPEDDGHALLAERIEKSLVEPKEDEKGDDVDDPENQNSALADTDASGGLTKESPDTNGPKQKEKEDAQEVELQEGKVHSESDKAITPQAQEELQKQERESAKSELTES
Sequence of UniProt Q14676 (Q14676 whole entry, looked up): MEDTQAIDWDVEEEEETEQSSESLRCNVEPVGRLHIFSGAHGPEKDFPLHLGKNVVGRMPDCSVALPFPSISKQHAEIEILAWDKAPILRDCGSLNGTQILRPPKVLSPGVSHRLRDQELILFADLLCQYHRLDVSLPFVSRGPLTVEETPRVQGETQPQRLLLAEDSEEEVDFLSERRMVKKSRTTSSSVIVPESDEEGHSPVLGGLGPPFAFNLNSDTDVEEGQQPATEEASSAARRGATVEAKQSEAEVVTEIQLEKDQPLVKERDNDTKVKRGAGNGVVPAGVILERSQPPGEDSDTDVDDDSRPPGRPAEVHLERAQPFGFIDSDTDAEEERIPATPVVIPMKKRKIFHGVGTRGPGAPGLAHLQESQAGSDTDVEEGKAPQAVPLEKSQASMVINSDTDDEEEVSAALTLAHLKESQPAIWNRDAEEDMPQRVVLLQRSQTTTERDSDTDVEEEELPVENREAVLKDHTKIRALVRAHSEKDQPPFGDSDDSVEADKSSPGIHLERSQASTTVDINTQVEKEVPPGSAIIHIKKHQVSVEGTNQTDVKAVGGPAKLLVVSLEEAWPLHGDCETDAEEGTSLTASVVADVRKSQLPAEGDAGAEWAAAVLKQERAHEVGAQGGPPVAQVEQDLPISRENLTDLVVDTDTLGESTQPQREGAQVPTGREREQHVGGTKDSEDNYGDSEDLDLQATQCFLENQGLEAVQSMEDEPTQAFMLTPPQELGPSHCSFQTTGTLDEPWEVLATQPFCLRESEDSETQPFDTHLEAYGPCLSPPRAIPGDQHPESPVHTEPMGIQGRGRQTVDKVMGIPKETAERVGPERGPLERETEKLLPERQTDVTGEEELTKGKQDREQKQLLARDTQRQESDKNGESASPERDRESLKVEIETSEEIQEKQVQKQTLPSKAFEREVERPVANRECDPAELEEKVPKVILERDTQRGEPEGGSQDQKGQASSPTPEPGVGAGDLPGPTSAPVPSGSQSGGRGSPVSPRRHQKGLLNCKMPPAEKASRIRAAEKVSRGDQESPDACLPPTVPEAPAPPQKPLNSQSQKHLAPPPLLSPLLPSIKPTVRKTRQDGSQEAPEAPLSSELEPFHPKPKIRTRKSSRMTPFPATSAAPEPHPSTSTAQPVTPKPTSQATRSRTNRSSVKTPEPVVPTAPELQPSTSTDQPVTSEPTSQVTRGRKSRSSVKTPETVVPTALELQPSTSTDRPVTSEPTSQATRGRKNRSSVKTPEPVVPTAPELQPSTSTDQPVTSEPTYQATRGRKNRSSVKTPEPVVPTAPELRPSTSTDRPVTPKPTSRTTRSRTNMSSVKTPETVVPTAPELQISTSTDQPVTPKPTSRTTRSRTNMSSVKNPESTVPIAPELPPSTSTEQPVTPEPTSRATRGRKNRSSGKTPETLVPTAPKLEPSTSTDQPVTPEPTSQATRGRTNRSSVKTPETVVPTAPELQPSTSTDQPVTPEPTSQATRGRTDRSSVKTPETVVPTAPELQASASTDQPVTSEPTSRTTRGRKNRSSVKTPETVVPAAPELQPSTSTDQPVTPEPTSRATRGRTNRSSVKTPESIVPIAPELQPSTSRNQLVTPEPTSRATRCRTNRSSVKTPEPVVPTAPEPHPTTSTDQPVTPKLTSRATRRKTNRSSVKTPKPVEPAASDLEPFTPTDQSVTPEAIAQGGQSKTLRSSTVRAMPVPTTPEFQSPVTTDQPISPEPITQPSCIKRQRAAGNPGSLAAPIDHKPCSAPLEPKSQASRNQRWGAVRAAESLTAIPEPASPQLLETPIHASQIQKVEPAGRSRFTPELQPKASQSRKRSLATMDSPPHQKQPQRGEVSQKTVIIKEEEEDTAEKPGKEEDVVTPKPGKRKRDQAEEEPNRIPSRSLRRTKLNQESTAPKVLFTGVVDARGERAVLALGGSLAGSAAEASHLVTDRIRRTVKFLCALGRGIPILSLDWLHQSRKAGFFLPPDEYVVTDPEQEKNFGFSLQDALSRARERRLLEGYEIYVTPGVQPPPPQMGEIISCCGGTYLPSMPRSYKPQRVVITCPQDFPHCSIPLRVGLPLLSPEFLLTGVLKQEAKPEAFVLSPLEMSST

log2 ratio of iodoacetamide-alkyne labeling, active:
NOTCH2 C1357 (UniProt Q04721) 1.55
UniProt Q13155_C23 1.24
ACTR3 C235 (UniProt P61158) 1.28
RRP12 C31 (UniProt Q5JTH9) 1.26

log2 ratio of iodoacetamide-alkyne labeling, inactive:
KIF14 C442 (UniProt Q15058) 0.0677
FOXK1 C439 (UniProt P85037) 0.622
UniProt Q15042_C335 0.153
UniProt P60842_C134 0.0481
AP1B1 C129 (UniProt Q10567) 0.414
UniProt Q15365_C158 0.366
GTF2I C80 (UniProt P78347) 0.0358
EEF1A2 C326 (UniProt Q05639) 0.25
NUP98 C1590 (UniProt P52948) 0.601
AKAP12 C1139 (UniProt Q02952) 0.521
HNRNPU C497 (UniProt Q00839) 0.211
RING1 C69 (UniProt Q06587) 0.171
DYNC1H1 C3147 (UniProt Q14204) 0.433
NUP98 C1312 (UniProt P52948) 0.426
MDC1 C128 (UniProt Q14676) 0.14
UniProt P62854_C77 0.434
GANAB C423 (UniProt Q14697) 0.019
PEX3 C65 (UniProt P56589) 0.385
UniProt P60709_C217 0.0537
